From the supplement of paper PMC11732987, “Enantioselective OTUD7B fragment discovery through chemoproteomics screening and high-throughput optimisation” (Communications Chemistry, 2025)

Key:
Test in all cases: log2 ratio of Biotin-Ahx-Ub-VS probe labelling (fragment/DMSO); higher = less target engagement (more negative = stronger competition), active = hit call of the paper (q ≤ 0.05, log2 ratio ≤ -1)
Settings in all cases: compound concentration: 200 uM; treatment time: 3 h
OTUD6B = molecular target: T1, OTUD6B (UniProt Q8N6M0)
T1 sequence (whole entry): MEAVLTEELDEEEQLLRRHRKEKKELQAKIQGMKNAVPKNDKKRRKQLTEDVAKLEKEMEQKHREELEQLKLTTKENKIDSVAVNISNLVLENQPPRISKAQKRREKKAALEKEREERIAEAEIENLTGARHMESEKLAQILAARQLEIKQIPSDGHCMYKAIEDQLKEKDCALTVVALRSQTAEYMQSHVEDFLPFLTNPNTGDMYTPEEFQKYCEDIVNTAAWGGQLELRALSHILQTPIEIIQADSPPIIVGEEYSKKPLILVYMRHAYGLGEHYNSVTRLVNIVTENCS
In short: (§1)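 Labelling with Biotin-Ahx-Ub-VS (0.5 µM final, 1 h) followed a 3 h triplicate treatment of HEK293T lysate (495 µg per sample, Tris/CHAPS/IGEPAL buffer with protease inhibitors) with fragment at 200 µM or vehicle. Labelled DUBs were NeutrAvidin-enriched, digested with LysC and trypsin, and run by diaPASEF LC-MS/MS. The values, average log2 fragment/vehicle ratios by unpaired t-test, come from global-median-normalised Spectronaut label-free quantities. Proteins with ≥2 unique peptides were used.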

OTUD7B = molecular target: T2, OTUD7B (UniProt Q6GQQ9)
T2 sequence (whole entry): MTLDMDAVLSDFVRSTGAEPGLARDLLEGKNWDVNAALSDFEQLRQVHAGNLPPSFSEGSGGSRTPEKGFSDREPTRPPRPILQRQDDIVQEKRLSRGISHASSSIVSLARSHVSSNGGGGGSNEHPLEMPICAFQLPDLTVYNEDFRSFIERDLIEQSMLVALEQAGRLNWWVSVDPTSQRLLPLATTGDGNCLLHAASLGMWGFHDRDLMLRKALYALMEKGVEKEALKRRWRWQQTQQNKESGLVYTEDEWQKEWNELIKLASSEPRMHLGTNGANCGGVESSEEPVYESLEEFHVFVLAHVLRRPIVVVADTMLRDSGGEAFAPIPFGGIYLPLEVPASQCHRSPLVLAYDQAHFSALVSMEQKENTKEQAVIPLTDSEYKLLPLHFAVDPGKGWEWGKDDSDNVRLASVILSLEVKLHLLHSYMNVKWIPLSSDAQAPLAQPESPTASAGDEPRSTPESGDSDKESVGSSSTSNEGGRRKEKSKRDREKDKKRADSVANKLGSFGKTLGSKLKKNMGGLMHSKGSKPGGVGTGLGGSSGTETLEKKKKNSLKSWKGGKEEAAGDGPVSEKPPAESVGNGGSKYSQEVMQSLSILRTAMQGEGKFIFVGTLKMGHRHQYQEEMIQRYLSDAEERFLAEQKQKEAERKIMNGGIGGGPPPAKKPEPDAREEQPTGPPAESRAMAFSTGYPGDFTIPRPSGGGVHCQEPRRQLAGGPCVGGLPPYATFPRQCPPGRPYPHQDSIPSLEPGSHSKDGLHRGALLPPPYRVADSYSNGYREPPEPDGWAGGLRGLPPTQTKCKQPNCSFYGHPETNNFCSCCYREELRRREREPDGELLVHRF
In short: as §1

PRPF8 = PRPF8 (UniProt Q6P2Q9)
In short: as §1

PSMD7 = molecular target: T3, PSMD7 (UniProt P51665)
T3 sequence (whole entry): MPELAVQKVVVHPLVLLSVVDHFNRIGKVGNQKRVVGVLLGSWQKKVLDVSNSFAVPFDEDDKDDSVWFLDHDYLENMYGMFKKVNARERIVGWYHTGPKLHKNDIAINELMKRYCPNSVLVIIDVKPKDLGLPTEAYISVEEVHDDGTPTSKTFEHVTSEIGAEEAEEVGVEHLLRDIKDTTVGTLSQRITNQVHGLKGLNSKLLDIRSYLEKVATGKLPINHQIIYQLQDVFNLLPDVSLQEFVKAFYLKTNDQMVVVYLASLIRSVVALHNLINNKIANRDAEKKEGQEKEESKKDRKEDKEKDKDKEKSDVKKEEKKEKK
In short: as §1

UCHL1 = UCHL1 (UniProt P09936)
In short: as §1

UCHL3 = molecular target: T4, UCHL3 (UniProt P15374)
T4 sequence (whole entry): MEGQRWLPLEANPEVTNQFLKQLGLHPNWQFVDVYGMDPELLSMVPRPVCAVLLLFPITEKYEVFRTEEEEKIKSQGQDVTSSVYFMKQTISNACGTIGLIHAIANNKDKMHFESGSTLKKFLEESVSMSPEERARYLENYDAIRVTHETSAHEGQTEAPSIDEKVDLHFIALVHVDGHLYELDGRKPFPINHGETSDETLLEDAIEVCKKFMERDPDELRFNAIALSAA
In short: as §1

UCHL5 = molecular target: T5, UCHL5 (UniProt Q9Y5K5)
T5 sequence (whole entry): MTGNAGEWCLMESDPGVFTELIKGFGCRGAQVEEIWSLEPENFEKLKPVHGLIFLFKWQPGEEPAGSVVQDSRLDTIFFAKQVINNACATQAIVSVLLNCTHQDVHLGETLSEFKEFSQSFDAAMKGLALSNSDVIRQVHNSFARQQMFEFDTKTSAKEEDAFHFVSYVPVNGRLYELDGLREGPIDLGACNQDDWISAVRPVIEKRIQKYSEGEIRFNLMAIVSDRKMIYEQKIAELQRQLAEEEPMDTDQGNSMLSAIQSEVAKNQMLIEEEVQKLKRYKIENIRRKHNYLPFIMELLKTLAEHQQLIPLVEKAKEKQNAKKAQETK
In short: as §1

USP10 = USP10 (UniProt Q14694)
In short: as §1

USP15 = molecular target: T6, USP15 (UniProt Q9Y4E8)
T6 sequence (whole entry): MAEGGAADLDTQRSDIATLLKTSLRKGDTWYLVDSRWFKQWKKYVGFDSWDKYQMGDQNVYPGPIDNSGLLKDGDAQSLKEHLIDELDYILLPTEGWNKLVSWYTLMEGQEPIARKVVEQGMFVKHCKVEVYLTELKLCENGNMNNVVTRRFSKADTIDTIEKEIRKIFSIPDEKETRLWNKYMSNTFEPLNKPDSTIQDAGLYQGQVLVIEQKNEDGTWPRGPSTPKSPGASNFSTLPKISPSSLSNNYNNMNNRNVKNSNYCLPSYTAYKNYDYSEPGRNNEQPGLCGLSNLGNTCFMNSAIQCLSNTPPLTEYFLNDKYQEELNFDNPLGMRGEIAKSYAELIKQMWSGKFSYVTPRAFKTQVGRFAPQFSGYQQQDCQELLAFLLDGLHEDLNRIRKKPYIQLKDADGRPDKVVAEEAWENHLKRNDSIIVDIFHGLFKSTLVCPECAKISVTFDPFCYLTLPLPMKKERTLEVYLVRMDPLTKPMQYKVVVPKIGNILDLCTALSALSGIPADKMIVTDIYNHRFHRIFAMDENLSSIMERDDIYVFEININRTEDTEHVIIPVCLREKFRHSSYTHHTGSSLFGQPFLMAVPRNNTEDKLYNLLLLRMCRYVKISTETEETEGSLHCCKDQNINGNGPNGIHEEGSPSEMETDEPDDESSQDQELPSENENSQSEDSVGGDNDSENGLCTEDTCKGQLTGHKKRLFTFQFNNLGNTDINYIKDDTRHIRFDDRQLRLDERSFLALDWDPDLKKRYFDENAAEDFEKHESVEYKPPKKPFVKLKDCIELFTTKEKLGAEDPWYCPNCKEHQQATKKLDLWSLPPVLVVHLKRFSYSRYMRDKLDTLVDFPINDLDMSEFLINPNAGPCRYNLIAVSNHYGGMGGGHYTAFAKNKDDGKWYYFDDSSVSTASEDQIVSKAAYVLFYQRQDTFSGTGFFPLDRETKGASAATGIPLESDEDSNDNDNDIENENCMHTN
In short: as §1

USP16 = USP16 (UniProt Q9Y5T5)
In short: as §1

Measured: log2 ratio of Biotin-Ahx-Ub-VS probe labelling

UCHL1, sequence (P09936 whole entry, looked up): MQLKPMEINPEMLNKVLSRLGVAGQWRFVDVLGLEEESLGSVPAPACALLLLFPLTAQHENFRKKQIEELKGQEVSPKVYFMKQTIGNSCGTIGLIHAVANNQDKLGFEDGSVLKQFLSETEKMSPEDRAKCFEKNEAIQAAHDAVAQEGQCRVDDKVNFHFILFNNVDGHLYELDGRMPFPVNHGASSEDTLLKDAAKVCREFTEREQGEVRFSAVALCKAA
USP16, sequence (Q9Y5T5 whole entry, looked up): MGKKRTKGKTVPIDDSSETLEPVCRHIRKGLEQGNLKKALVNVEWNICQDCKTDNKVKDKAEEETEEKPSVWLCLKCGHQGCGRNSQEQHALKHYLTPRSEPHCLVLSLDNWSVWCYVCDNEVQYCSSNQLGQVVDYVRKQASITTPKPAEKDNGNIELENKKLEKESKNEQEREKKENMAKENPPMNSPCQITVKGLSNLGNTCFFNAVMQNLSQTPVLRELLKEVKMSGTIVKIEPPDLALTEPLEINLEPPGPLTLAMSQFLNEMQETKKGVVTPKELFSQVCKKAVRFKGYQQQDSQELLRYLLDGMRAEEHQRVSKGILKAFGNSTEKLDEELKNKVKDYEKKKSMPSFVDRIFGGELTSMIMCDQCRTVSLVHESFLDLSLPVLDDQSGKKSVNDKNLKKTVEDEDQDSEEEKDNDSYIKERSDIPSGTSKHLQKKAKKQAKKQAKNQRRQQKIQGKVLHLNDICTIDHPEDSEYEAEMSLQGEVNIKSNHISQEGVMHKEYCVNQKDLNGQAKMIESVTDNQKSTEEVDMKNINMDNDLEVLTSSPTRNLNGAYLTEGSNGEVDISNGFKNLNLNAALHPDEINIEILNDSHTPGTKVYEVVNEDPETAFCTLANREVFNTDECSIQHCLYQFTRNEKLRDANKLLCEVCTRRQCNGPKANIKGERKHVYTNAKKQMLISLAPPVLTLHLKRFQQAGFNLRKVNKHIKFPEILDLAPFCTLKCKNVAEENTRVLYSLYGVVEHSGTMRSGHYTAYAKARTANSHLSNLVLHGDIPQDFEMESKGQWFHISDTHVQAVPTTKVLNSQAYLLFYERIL
USP10, sequence (Q14694 whole entry): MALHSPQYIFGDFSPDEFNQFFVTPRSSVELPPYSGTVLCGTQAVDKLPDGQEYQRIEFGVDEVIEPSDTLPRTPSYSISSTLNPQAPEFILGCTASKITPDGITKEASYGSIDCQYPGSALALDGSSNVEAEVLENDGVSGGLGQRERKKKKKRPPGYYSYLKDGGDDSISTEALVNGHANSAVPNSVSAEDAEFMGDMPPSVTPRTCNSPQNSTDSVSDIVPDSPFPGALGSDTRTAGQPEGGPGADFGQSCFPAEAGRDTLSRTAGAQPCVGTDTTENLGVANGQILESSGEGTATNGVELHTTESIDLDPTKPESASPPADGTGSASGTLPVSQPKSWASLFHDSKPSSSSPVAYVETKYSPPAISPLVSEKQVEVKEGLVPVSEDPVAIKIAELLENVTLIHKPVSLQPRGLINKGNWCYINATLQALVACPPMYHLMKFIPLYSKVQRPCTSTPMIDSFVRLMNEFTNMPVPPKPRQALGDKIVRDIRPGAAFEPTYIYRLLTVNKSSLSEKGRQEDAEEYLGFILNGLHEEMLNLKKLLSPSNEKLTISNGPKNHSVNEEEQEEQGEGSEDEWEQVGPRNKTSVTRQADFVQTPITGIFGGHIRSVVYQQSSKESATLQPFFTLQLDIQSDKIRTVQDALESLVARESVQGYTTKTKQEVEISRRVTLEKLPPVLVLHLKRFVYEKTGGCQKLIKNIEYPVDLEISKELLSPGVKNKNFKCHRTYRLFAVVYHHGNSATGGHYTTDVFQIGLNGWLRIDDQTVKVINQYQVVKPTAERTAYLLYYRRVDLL

Cc1nc(CC2CCN(C(=O)CCl)CC2)no1
active: UCHL1 -1.96
inactive: OTUD6B -0.781 | OTUD7B -0.652 | PRPF8 -0.314 | PSMD7 0.0562 | UCHL3 -0.269 | UCHL5 -0.792 | USP10 -0.321 | USP15 -0.77 | USP16 0.0849
